Among the data in PubChem BioAssay (Tox21) are Potency and outcome values, retold here.

Experiment [1] concerns the target Acetylcholinesterase (Homo sapiens) (UniProt P22303). In words: Acetylcholinesterase (AChE) small molecule antagonists: enzyme-based qHTS assay (AID 1347397; calls by dose curve; further: nearly all actives have a fitted effect of over 55% in size). The conditions noted are these: Potency: AChE enzyme activity inhibition; outcome: AChE enzyme activity inhibition; series mostly up to 115 µM. In a few lines:
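Colorimetric DTNB readout of acetylthiocholine hydrolysis, 10 min at room temperature, after 30 min room-temperature exposure of 50 mU/mL recombinant human enzyme to compound; DMSO vehicle control.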
For orientation: qHTS replaces the single test concentration by a dilution series.

The target is the same in experiment [2]. In words: Acetylcholinesterase (AChE) small molecule antagonists: fluorescence cell-based qHTS assay (AID 1347398; calls by dose curve; further: nearly all actives have a fitted effect of over 50% in size; further: potency means the concentration at half of the fitted maximal effect). The settings on record: SH-SY5Y cells; Potency: AChE activity; outcome: AChE activity; series mostly up to 115 µM. The essentials:
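Cellular AChE activity read as thiocholine from acetylthiocholine hydrolysis, detected by Thiolite Green fluorescence at 490/520 nm after 40 min at room temperature. Compounds were pre-incubated 30 min at 37 C on adherent SH-SY5Y cells.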

Experiment [3] has the same target. As to the kind of experiment: Acetylcholinesterase (AChE) small molecule antagonists: enzyme-based qHTS assay with human liver microsomes (AID 1347399; calls by dose curve; further: nearly all actives have a fitted effect of over 60% in size). The settings on record: Potency: qHTS inhibition; outcome: qHTS inhibition; series mostly up to 115 µM. In a few lines:
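Recombinant human AChE (50 mU/mL in the enzyme mix) and human liver microsomes (0.25 mg/mL final) were preincubated with compound and NADPH (0.25 mg/mL final) for 30 min at 37 C. Acetylthiocholine/DTNB was then added; thiocholine was read colorimetrically after 10 min at room temperature.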

Experiment [4] concerns the target Cytochrome P450 2D6 (Homo sapiens) (UniProt P10635). In words: Cytochrome P450 Family 2 Subfamily D Member 6 (CYP2D6) small molecule antagonists: luciferase reporter qHTS assay (AID 1671196). Further: nearly all actives have a fitted effect of over 50% in size. Further: potency means the concentration at half of the fitted maximal effect. The settings on record: P450-Glo CYP2D6 enzyme assay, luciferin luminescence, 1 h; series mostly up to 115 µM. In a few lines:
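Enzyme and proluciferin substrate were first combined with test chemical for 10 min at room temperature. Adding NADPH regeneration solution started a 1 h reaction, stopped with luciferin detection reagent and read by luminescence 20 min later.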
(In general: A reporter such as luciferase makes a cellular process visible.)

Experiment [5] concerns the target Cytochrome P450 2C19 (Homo sapiens) (UniProt P33261). As to the kind of experiment: Cytochrome P450 Family 2 Subfamily C Member 19 (CYP2C19) small molecule antagonists: luciferase reporter qHTS assay (AID 1671197). Further: nearly all actives have a fitted effect of over 65% in size. Further: potency means the concentration at half of the fitted maximal effect. The settings on record: P450-Glo CYP2C19 enzyme, luciferin luminescence, 1 h; series mostly up to 115 µM. The essentials:
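P450-Glo CYP2C19 screening system; proluciferin substrate; DMSO compound stocks; 10 min RT preincubation; NADPH regeneration, 1 h at 37C; luciferin detection reagent, 20 min RT; luminescence as RLU.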

In experiment [6] the target is Cytochrome P450 2C9 (Homo sapiens) (UniProt P11712). As to the kind of experiment: Cytochrome P450 Family 2 Subfamily C Member 9 (CYP2C9) small molecule antagonists: luciferase reporter qHTS assay (AID 1671198). Further: nearly all actives have a fitted effect of over 50% in size. Further: potency means the concentration at half of the fitted maximal effect. The conditions noted are these: P450-Glo CYP2C9 enzyme assay, luciferin luminescence; series mostly up to 115 µM. In a few lines:
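Enzyme-substrate mix preincubated with compound 10 min at room temperature; reaction started with NADPH regeneration solution, 1 h 37C. Luminescent luciferin product read after 20 min detection reagent.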

Experiment [7] has as its target Cytochrome P450 1A2 (Homo sapiens) (UniProt P05177). As to the kind of experiment: Cytochrome P450 Family 1 Subfamily A Member 2 (CYP1A2) small molecule antagonists: luciferase reporter qHTS assay (AID 1671199). Further: nearly all actives have a fitted effect of over 50% in size. Further: potency means the concentration at half of the fitted maximal effect. The settings on record: P450-Glo CYP1A2 enzyme, luciferin luminescence, 1 h; series mostly up to 115 µM. In a few lines: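 Compounds were incubated with CYP1A2 and a luminogenic proluciferin substrate for 10 min at room temperature before the reaction was started with NADPH regeneration solution. After 1 h, detection reagent was added and light output, proportional to CYP activity, was recorded.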

Experiment [8] deals with Voltage-gated inwardly rectifying potassium channel KCNH2 (Homo sapiens) (UniProt Q12809). In words: Human Ether-a-go-go-Related Gene (hERG) channel small molecule antagonists: fluorescence cell-based qHTS assay (AID 1671200). Further: nearly all actives have a fitted effect of over 50% in size. Further: potency means the concentration at half of the fitted maximal effect. The settings on record: hERG-U2OS cells, FluxOR thallium flux fluorescence; series mostly up to 76.8 µM. In a few lines:
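Kinetic two-minute fluorescence traces, sampled at 1 s, were collected following thallium stimulus of U2OS cells (1000 per well) that had been cultured overnight at 37 C and loaded with FluxOR II.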
For orientation: The hERG channel carries a current that helps repolarise heart muscle cells.

Experiment [9] addresses Cytochrome P450 3A4 (Homo sapiens) (UniProt P08684). As to the kind of experiment: Cytochrome P450 Family 3 Subfamily A Member 4 (CYP3A4) small molecule antagonists: luciferase reporter qHTS assay (AID 1671201). Further: nearly all actives have a fitted effect of over 50% in size. Further: potency means the concentration at half of the fitted maximal effect. The conditions noted are these: P450-Glo CYP3A4 enzyme, luciferin luminescence, 1 h; series mostly up to 115 µM. In a few lines: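 Proluciferin-to-luciferin conversion by CYP3A4, NADPH-regenerated, 1 h RT; luminescence read as RLU. Ketoconazole as control.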

The structures appear in SMILES notation. Where “and” joins values, the source holds several entries; their conditions need not be identical. Identical values can stand only once. Results filed as inconclusive are left out. Where a structure was tested more than once in an assay, its records may differ in their call. Calls of active or inactive are those of the source. Unless noted, the call rests on the fitted dose curve; in most records, active means well fitted curve in the direction sought with a large enough effect in the repeat runs; inconclusive means weak or mixed curves; inactive means no such curve, though single readings can be large; an effect the other way counts as inactive or inconclusive.

Chain of Cytochrome P450 2D6 (Homo sapiens) (P10635 whole entry, looked up): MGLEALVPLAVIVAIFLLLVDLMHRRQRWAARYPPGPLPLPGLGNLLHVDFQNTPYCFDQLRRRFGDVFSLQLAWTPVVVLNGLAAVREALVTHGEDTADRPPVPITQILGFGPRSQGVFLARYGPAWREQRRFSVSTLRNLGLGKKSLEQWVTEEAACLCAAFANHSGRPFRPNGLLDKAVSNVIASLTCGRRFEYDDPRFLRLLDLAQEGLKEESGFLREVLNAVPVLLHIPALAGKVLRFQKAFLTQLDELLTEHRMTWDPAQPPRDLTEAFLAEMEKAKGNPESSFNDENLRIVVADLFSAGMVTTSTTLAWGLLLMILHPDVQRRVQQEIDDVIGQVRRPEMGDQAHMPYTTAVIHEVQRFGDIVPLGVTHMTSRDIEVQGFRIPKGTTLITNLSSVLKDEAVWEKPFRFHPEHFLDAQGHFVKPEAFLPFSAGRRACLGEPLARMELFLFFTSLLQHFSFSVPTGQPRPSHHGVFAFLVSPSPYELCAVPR
Chain of Cytochrome P450 3A4 (Homo sapiens) (P08684 whole entry, looked up): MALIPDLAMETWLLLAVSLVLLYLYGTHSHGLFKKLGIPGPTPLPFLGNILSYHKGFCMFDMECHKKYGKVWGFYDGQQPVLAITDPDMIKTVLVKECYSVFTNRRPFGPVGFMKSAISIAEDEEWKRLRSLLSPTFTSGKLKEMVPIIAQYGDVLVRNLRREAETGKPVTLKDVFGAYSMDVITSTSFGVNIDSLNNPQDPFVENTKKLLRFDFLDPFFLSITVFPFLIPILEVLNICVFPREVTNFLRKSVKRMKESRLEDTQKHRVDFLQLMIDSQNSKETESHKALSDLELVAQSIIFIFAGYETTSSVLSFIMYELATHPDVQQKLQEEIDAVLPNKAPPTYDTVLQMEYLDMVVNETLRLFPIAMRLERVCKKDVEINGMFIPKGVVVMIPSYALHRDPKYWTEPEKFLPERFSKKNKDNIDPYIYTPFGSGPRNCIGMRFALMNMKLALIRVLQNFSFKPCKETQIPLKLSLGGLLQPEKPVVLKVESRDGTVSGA
Chain of Acetylcholinesterase (Homo sapiens) (P22303 whole entry, looked up): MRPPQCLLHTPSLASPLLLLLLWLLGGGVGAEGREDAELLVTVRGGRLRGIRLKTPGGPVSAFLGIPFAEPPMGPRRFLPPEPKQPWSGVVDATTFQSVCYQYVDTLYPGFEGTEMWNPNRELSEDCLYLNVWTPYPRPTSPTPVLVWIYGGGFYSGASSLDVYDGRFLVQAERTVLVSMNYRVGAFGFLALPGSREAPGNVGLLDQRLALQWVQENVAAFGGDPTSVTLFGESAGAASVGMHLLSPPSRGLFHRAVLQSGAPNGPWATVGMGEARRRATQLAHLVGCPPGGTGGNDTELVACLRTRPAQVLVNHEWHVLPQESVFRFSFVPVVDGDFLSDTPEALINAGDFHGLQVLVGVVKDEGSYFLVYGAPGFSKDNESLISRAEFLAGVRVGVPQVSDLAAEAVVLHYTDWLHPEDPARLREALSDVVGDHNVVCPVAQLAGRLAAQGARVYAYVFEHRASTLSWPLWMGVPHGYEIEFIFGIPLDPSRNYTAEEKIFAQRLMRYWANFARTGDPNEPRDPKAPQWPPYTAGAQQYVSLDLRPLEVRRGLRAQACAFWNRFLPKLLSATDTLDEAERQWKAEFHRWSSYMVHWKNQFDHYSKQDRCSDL
Chain of Cytochrome P450 2C19 (Homo sapiens) (P33261 whole entry, looked up): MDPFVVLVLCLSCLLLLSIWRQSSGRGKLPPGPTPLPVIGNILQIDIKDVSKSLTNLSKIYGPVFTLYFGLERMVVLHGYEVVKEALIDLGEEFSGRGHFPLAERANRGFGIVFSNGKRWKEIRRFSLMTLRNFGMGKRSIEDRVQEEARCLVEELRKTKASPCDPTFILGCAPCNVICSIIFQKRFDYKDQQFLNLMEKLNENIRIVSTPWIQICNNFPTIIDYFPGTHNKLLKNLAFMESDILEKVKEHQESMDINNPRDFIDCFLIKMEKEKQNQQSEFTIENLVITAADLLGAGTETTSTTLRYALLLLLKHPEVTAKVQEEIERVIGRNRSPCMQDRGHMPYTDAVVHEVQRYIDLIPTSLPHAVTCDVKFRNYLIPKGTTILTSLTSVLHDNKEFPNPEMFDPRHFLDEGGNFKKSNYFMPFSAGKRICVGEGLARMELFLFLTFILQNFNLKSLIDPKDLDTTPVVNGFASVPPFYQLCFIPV
Chain of Cytochrome P450 2C9 (Homo sapiens) (P11712 whole entry, looked up): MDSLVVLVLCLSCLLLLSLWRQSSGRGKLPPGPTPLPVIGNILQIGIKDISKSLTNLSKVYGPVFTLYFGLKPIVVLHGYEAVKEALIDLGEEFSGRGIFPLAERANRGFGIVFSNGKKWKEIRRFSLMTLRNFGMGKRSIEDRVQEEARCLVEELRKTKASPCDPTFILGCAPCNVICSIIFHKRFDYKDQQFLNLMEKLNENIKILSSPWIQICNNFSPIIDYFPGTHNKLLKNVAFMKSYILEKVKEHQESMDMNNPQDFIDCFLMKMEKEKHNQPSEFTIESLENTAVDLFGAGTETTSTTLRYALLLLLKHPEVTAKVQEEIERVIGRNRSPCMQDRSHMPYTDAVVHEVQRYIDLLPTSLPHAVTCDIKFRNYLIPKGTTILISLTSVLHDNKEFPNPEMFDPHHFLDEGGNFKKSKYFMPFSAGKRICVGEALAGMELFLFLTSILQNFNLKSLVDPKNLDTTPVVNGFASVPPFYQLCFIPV
Chain of Cytochrome P450 1A2 (Homo sapiens) (P05177 whole entry, looked up): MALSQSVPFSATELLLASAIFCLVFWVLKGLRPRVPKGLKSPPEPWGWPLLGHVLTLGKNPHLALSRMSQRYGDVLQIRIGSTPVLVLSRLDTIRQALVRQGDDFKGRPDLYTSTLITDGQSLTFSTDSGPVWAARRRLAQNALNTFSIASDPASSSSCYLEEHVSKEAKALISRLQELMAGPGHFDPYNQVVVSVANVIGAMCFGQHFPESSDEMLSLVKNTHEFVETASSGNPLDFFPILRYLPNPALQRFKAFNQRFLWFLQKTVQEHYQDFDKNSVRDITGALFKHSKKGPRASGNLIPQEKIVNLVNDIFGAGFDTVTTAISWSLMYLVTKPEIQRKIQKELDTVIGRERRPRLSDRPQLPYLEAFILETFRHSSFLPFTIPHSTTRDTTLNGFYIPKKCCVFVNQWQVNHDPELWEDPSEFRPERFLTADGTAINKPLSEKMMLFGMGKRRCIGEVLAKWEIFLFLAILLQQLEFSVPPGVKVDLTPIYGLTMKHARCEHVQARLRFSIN
Chain of Voltage-gated inwardly rectifying potassium channel KCNH2 (Homo sapiens) (Q12809 whole entry, looked up): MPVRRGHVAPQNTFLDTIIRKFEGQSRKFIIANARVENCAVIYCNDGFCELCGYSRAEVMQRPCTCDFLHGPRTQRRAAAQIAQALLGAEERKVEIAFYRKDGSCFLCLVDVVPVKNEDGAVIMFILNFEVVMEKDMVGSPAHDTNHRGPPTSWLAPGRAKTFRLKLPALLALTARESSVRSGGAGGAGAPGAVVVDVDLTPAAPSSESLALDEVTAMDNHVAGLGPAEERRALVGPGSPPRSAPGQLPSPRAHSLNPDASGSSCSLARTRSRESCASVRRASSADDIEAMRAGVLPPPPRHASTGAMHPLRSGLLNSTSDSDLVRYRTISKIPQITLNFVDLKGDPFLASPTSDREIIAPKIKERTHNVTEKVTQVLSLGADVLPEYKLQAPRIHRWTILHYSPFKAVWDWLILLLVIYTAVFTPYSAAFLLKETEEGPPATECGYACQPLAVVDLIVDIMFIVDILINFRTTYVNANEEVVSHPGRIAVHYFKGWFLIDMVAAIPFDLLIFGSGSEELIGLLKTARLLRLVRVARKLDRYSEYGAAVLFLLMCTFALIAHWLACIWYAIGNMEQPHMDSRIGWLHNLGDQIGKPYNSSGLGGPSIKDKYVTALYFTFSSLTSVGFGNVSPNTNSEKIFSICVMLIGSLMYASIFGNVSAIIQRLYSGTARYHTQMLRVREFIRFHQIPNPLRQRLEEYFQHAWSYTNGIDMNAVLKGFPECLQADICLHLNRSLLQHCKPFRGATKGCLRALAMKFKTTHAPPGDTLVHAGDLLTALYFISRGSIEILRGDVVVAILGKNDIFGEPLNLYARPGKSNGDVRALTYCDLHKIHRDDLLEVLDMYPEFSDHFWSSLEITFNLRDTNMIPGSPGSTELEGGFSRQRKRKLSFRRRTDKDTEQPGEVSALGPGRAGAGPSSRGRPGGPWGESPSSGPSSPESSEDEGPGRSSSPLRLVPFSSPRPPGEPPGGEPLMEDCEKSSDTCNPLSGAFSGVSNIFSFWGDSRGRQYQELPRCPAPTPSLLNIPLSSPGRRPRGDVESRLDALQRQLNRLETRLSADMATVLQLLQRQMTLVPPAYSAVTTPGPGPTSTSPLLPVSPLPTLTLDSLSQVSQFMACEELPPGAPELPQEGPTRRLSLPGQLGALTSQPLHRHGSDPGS

Consider `O=C(CCl)CCl`, for which the Potency result in [1], in experiment [2], in [3], in experiment [4], in experiment [5] and in experiment [6] was “inactive” each time. The Potency result in [7], in experiment [8] and in experiment [9] was “inactive” each time.

Consider `C=CCN1C[C@H](C)N([C@H](c2ccc(C(=O)N(CC)CC)cc2)c2cccc(OC)c2)C[C@H]1C`, for which the Potency result in experiment [1], in experiment [2], in [3], in experiment [5], in experiment [6] and in experiment [7] was “inactive” each time. Also, the Potency in experiment [4] was 3.09 µM (active); in experiment [8], 3.01 µM (active).

Turning to `CN(C)c1ccc(N=O)cc1`, the Potency result in experiment [1], in experiment [2], in experiment [3] and in experiment [8] was “inactive” in each case. Moreover, the Potency in experiment [4] was 17.9 µM (active) and 25.2 µM (active); in experiment [5], 5.66 µM (active) and 8.94 µM (active); in [6], 35.7 µM (active) and 39.9 µM (active); in experiment [7], 35.7 µM (active) and 39.9 µM (active).

Regarding `c1ccc2sc(SNC3CCCCC3)nc2c1`, the Potency result in experiment [1], in [2], in experiment [3], in experiment [8] and in experiment [9] was “inactive” in each case. For the same compound, the Potency in experiment [4] is 19.8 µM (active) and 35.6 µM (active); in [5] it was 31.4 µM (active) and 22.4 µM (active); in experiment [6] it was 31.4 µM (active) and 17.8 µM (active); in experiment [7], 55.8 µM (active) and 35.6 µM (active).

In the case of `CCCCCCCCn1sccc1=O`, the Potency entry in experiment [1], in experiment [2] and in experiment [3] was “inactive” throughout. The Potency in [4] is 11.3 µM (active); in experiment [5] it was 10.1 µM (active) and 23.5 µM (active); in experiment [6] it was 10.1 µM (active) and 9.37 µM (active); in [7], 28.3 µM (active) and 23.5 µM (active); in experiment [8], 21.9 µM (active); in [9] it was 28.3 µM (active) and 37.3 µM (active).

As to `NNCCO`, the Potency entry in [1], in [2], in experiment [3], in experiment [4], in experiment [5] and in experiment [6] was “inactive” in each case. Besides, the Potency entry in experiment [7], in experiment [8] and in experiment [9] was “inactive” in each case.

In the case of `C1CCNCC1`, the Potency result in experiment [1], in experiment [2], in experiment [3], in experiment [4], in [5] and in experiment [6] was “inactive” in each case. Besides, the Potency entry in experiment [8] and in experiment [9] was “inactive” each time. Besides, the Potency in experiment [7] was 36.8 µM (active).

Regarding `O=C=NC1CCCCC1`, the Potency result in [1], in [2], in [3], in experiment [4], in experiment [5] and in experiment [6] was “inactive” throughout. For the same compound, the Potency entry in experiment [7], in [8] and in experiment [9] was “inactive” in each case.

On to `c1ccc2c(c1)sc1ccccc12`, for which the Potency result in experiment [1], in experiment [2], in experiment [3], in experiment [4], in experiment [6] and in [8] was “inactive” each time. The Potency result in [9] was “inactive”. In addition, the Potency in experiment [5] was 39.9 µM (active) and inactive; in [7], 3.17 µM (active) and 2.57 µM (active).

In the case of `C[Si](Cn1cncn1)(c1ccc(F)cc1)c1ccc(F)cc1`, the Potency result in experiment [1], in [2] and in experiment [3] was “inactive” throughout. Further, the Potency in experiment [4] is 26 µM (active) and 31.7 µM (active); in [5], 58.3 nM (active) and 39.9 nM (active); in [6] it was 1.84 µM (active) and 2 µM (active); in experiment [7], 32.8 µM (active) and 20 µM (active); in [8], 45.1 µM (active); in experiment [9], 104 nM (active) and 126 nM (active).

For the compound `CCCN(CCC)c1c([N+](=O)[O-])cc(C(C)C)cc1[N+](=O)[O-]`, the Potency entry in experiment [1], in experiment [2], in [3], in experiment [4] and in experiment [8] was “inactive” each time. Besides, the Potency in [5] was 8.75 µM (active) and 5.03 µM (active); in [6], 27.7 µM (active) and 31.7 µM (active); in experiment [7] it was 27.7 µM (active) and 35.6 µM (active).

As to `CN1CC[C@]23c4c5ccc(O)c4O[C@H]2[C@@H](O)C=C[C@H]3[C@H]1C5`, the Potency result in experiment [1] was “inactive”.

For `CC(C)(C)c1ccc(CCOc2ncnc3ccccc23)cc1`, the Potency result in experiment [1], in experiment [2], in experiment [3], in experiment [5], in experiment [6] and in [7] was “inactive” in each case. For the same compound, the Potency result in experiment [8] and in experiment [9] was “inactive” in each case. Also, the Potency in experiment [4] is 71 µM (active).

Consider `CCCC(C)(COC(N)=O)COC(=O)NC(C)C` (stereo not drawn), for which the Potency result in experiment [1], in experiment [2], in experiment [3], in experiment [4], in [6] and in experiment [7] was “inactive” each time. The Potency result in [8] and in [9] was “inactive” in each case. The Potency in experiment [5] was 20 µM (active) and 8.71 µM (active).

As for `Cc1cccc(C)c1NC1=NCCCS1`, the Potency entry in experiment [1], in [2], in experiment [3], in experiment [5], in experiment [6] and in experiment [7] was “inactive” each time. In addition, the Potency result in experiment [8] was “inactive”. Also, in [4], the Potency is 11 µM (active).

For `CN(C)C(=O)Nc1cccc(OC(=O)NC(C)(C)C)c1`, the Potency entry in experiment [1], in experiment [2], in experiment [3], in [4], in experiment [5] and in experiment [6] was “inactive” throughout. Besides, the Potency result in [8] and in experiment [9] was “inactive” in each case. Moreover, in experiment [7], the Potency is 39.9 µM (active).

Turning to `CC(C)(c1ccccc1)c1cc(-n2nc3ccccc3n2)c(O)c(C(C)(C)c2ccccc2)c1`, the Potency entry in experiment [1], in experiment [2], in [3], in experiment [4], in experiment [5] and in experiment [6] was “inactive” each time. Further, the Potency result in [8] and in experiment [9] was “inactive” throughout.

For `CCOc1cccc(C2(N3CCN(c4ccccc4)CC3)CCC(C)CC2)c1` (stereo not drawn), the compound was classed as inactive in experiment [1], in experiment [2] and in experiment [3]. Also, the Potency entry in experiment [4], in experiment [5], in experiment [8] and in experiment [9] was “inactive” each time. In addition, in [7], the Potency is 20 µM (active).

For `NC(=S)c1c(Cl)cccc1Cl`, the Potency result in experiment [1], in [2], in experiment [3], in experiment [4], in experiment [5] and in experiment [8] was “inactive” in each case. Besides, the Potency in experiment [7] and in [9] was 28.3 µM (active) each time.

Regarding `CC(Oc1cc(Cl)c(Cl)cc1Cl)C(=O)O` (stereo not drawn), the Potency result in experiment [1], in experiment [2], in experiment [3], in [4], in experiment [5] and in experiment [8] was “inactive” each time. The Potency entry in [9] was “inactive”. In experiment [6], the Potency is 31.8 µM (active).

Turning to `C=CCOCC1CO1` (stereo not drawn), the Potency entry in experiment [1], in [2], in experiment [3], in experiment [4], in [5] and in [6] was “inactive” each time. In addition, the Potency result in experiment [8] is “inactive”. Besides, the Potency in [9] is 30.9 µM (active).

As for `CCOP(=S)(S)OCC`, the Potency entry in [1], in experiment [3], in [4], in experiment [8] and in experiment [9] was “inactive” each time. Besides, the figures for the Potency in experiment [2], in experiment [5] and in [6] were 42.1 µM (active), 33.4 µM (active) and 21.1 µM (active), respectively.

Take `CC[N+]1(C)CCCC(OC(=O)C(O)(c2ccccc2)c2ccccc2)C1` (stereo not drawn): the Potency entry in experiment [1], in experiment [2], in experiment [3], in experiment [5], in experiment [7] and in [8] was “inactive” throughout. Besides, in experiment [9], the Potency result was “inactive”. Moreover, the Potency in experiment [4] was 2.75 µM (active).
